Hits are enriched below; roughly 9.1% of the tested compounds scored in any of these assays.
M1 antag = M1 muscarinic receptor (rat) antagonism. CHO-M1 cells, Fluo-4 calcium, ACh EC80 antagonist mode; hits give low values. B-score at 10 µM. actives 3.4% (n = 64,000). P08482;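 active = calcium fluorescence response, raw or row-and-column corrected B-score, differing from the plate sample mean either way at a set confidence level, mostly lower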
Target sequence (P08482 whole entry, looked up): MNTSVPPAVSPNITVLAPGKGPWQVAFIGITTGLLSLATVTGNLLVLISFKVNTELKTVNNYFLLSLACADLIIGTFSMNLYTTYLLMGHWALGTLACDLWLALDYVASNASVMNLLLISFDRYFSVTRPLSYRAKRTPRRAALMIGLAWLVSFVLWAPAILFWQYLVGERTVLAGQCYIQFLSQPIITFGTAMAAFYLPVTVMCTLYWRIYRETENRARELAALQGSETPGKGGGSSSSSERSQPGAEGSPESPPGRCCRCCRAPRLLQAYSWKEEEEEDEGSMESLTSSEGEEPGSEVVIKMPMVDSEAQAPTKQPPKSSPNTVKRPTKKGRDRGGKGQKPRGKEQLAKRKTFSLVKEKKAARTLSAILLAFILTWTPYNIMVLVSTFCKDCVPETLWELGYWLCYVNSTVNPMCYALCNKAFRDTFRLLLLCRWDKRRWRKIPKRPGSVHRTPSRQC
D1 allo mod = D1 dopamine receptor (human) allosteric modulation | P21728 | HEK293 D1, CRE-luciferase, dopamine EC30 potentiation; actives deviate in either direction | B-score at 10 µM | actives 5.9% (n = 58,000);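 active = luminescence count or its row- and column-corrected plate score outside the 99.7% band of the plate's sample wells, on either side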
Htt clearance = compounds clearing mutant huntingtin protein. actives 0.42% (n = 47,000). inhibition, % at 1.5 µM. HeLa Exon1htt(103Q)mCFP, aggregate imaging; zero = plate's median compound well;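 active = inhibition of aggregate fluorescence above about 70%, also judged a hit by eye on the cell image, limit read from the data, passing the limit was not always enough; inconclusive = no rule stated for this call; inactive = not judged a hit on image review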;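 note: cells exposed to compound for three days before fixation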
M1 agonist = M1 muscarinic receptor agonism; CHO-M1 cells, Fluo-4 calcium fluorescence, agonist mode; hits give high values; B-score at 10 µM; actives 3% (n = 64,000);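 active = fluorescence rise, raw or as B-score row- and column-corrected plate score, outside the 99.7% band of its plate's samples, either direction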
D1 PAM confirm = D1 receptor (human) allosteric modulation, confirmed | luminescence at 10 µM | actives 88% (n = 2,200) | HEK293 D1 CRE-luciferase, dopamine EC30 potentiation; hits give high values | shares compounds with D1 allo mod;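 active = luminescence in either of two replicates above the same-plate mean plus 3 SD of the low-dose dopamine control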
D1 ag no DA = D1 (human) signaling in absence of dopamine; luminescence at 10 µM; shares compounds with D1 allo mod; HEK293 D1 CRE-luciferase, luminescence, no dopamine; hits give high values; actives 0.8% (n = 1,900); AID 646; in the data active = luminescence above about 3900
Isoprot counter = alters isoproterenol CRE-luciferase response in HEK293 cells | HEK293 D1 CRE-luciferase, isoproterenol EC30 counter-screen; hits give high values | AID 647 | luminescence at 10 µM | shares compounds with D1 allo mod | actives 63% (n = 2,200);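 active = luminescence in either replicate above plate mean of wells with a partly effective reference agonist dose plus 3 SD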;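 note: isoproterenol raises cAMP through native beta-adrenoceptor Gs so signal bypasses D1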
Numbers without * were called inactive; ? = inconclusive; / = no result shown.

SMILES	M1 antag	D1 allo mod	Htt clearance	M1 agonist	D1 PAM confirm	D1 ag no DA	Isoprot counter
Cc1cc(C)n(-c2nc3c(c(=O)[nH]c(=O)n3C)n2Cc2ccccc2)n1	0.21	7.9*	/	-0.34	11052*	1636	3104*
CCNc1nc(NC(C)(C)C)nc(N(CC)n2cnnc2)n1	-0.99	2.7*	/	-0.39	8308*	1680	3080
COc1ccc(CN2CCN(S(=O)(=O)c3ccc(F)cc3)CC2)cc1OC	0.42	22*	7	0.52	24864*	1876	4916*
CCn1cc(C(=O)OCc2ccc(F)cc2)c(=O)c2ccc(C)nc21	-0.032	9.9*	8	-0.34	10188*	1412	3888*
COc1ccc2[nH]c(=O)c(CN(CCCN(C)C)C(=O)Nc3ccc(F)cc3)cc2c1	-0.76	-3.7	/	0.016	/	/	/
CC(NC(=O)COc1ccccc1)C(c1ccccc1)N1CCN(C)CC1 (configuration not stated)	-0.91	-0.026	/	-0.017	/	/	/
CCOCCn1c(CN2CCN(c3cccc(Cl)c3)CC2)nc2c1c(=O)n(C)c(=O)n2C	-0.26	0.26	69	-0.18	/	/	/
COc1ccc2oc(C(=O)C3CC3)c(NC(=O)CCCN3C(=O)c4ccccc4C3=O)c2c1	0.084	0.19	/	0.79	/	/	/
COc1ccc(S(=O)(=O)N(C)CC(=O)NC2CC2)cc1	0.16	-1.3	-16	-0.81	/	/	/
Cc1cc2oc(=O)cc(COC(=O)c3cccc(N(C)C)c3)c2cc1C	-0.079	1.6	/	-1.9	/	/	/
CCn1ccc(C(=O)Nc2ccc(N(C)C(C)=O)cc2)n1	-0.17	2.4*	/	0.36	5156	1532	2508
CN(c1ccccc1)c1nc(N2CCCC2)nc(-n2ccnc2)n1	-1.3	4.9*	35	1.1	11496*	1580	3908*
Cc1sc2nc(C3CC3)nc(NCCNS(C)(=O)=O)c2c1C	0.21	6.5*	/	0.0089	10452*	1764	2956
CCC(=O)N1CCN(c2ccccc2NC(=O)COc2cccc(C)c2)CC1	-0.6	1.2	48	2.6	/	/	/
Cc1nc(CSc2nnc3scc(-c4ccccc4)n23)cs1	0.049	10*	7	-0.21	21372*	1512	4364*
COc1ccccc1NC(=O)CN1CCC(n2nnc3cc(F)ccc32)CC1	0.0082	-2.5	15	-0.95	/	/	/
CCOc1cccc2cc(C(=O)Nc3cc(C)on3)c(=O)oc12	-0.84	2.6*	-10	-0.57	4892	1608	2548
Cc1csc(NC(=O)CSc2nnc(-c3ccco3)n2C)n1	0.29	0.0065	/	0.0057	/	/	/
Cc1nc(OCc2ccccc2)c2sc3nc4c(cc3c2n1)COC(C)(C)C4	/	/	-27	/	/	/	/
COc1ccc(-c2noc(CSc3nnc(-c4ccncc4)n3-c3ccc(F)cc3)n2)cc1OC	-0.07	4.6*	4	-0.2	10824*	1596	2264
COc1ccc(/C=N/O)cc1COc1ccc(NC(C)=O)cc1	-0.0079	4.7*	/	-0.76	6740*	1564	3584*
O=C1CC(c2ccc(F)cc2)Sc2ccccc2N1 (configuration not stated)	0.022	28*	/	0	22156*	1556	5328*
Cc1cc(N2CCN(C(c3ccccc3)c3ccc(Cl)cc3)CC2)n2ncnc2n1 (configuration not stated)	-0.49	0.24	/	0.15	/	/	/
CCCCCSc1nc2c(cnn2-c2ccccc2)c(=O)[nH]1	-0.13	2.9*	/	-0.66	13144*	1508	3072
COc1ccc(OCc2nnc3n2N=C(c2ccc(OC)cc2)CS3)cc1	0.082	9.7*	/	1.3	13236*	/	4800*
SMILES	M1 antag	D1 allo mod	Htt clearance	M1 agonist	D1 PAM confirm	D1 ag no DA	Isoprot counter
Cc1nc2nc(C)n(-c3ccccc3)c2s1	0.28	15*	11	1.5	21228*	1820	4412*
c1ccc(-c2csc3ncn4cnnc4c23)cc1	0.96	18*	30	-0.45	18512*	1700	4824*
CCC(C)(C(=O)NC1CCCC1)N(Cc1ccco1)C(=O)c1ccc2c(c1)OCO2 (configuration not stated)	-0.87	4.9*	43	0.026	4332	1468	2356
CC(=O)c1c(N)c(C#N)c(C)n1-c1ccc(Br)cc1	-0.25	/	5	0.2	/	/	/
CCCCCCNC(=O)Cc1nc2nc(C)cc(C)n2n1	0.66	-0.7	4	-0.39	/	/	/
CC(C)Nc1nc(NC(C)C)nc(N(C)C#N)n1	-0.11	16*	/	0.86	21628*	1804	3796*
C/C(CCc1ccc2c(c1)OCO2)=N\N=C(/N)SC1CC(=O)N(c2ccccc2F)C1=O (configuration not stated)	/	/	31	/	/	/	/
O=C(NCCc1ccccc1)C1CCCN(S(=O)(=O)c2cccc3nsnc23)C1 (configuration not stated)	0.16	1.8	/	-0.76	/	/	/
CC(CC(=O)Nc1nncs1)c1ccccc1 (configuration not stated)	/	/	34	/	/	/	/
c1ccc2c(c1)nnn2Cc1nnc2sc(-c3ccncc3)nn12	-0.024	0.17	/	0.014	/	/	/
Cc1cc(C)n(-c2ncc(-c3ccccc3)nn2)n1	0.23	4.5*	5	-0.00035	6696*	/	2720
CC(C)Cn1c(=O)c(C(=O)Nc2cnccn2)c(O)c2ccccc21	0.0054	3.4*	/	-0.63	9760*	1672	3024
Cc1ccc(-c2nc(NC(=O)CSc3nnc4scc(-c5ccccc5)n34)ns2)cc1	0.27	-2	/	1.3	/	/	/
O=S(=O)(c1cccs1)N1CN(Cc2cccs2)c2nc3ccccc3nc21	-0.32	3.8*	21	0.068	15624*	1724	3880*
CCOc1ccc(C(C)=O)cc1COC(=O)C1=COCCO1	0.2	4.7*	/	0.083	12532*	1772	3484*
CCOC(=O)CCn1c2nc(C)cc(C)c2c(=O)n1-c1ccccc1	0.54	2.2*	/	0.48	5272	1496	2412
COC(=O)c1ccccc1NC(=O)CSc1nnc(-c2ccc(OC)cc2)n1C	/	/	-46	/	/	/	/
COc1ccc(-c2noc(CCC(=O)Nc3cccnc3)n2)cc1OC	0.32	4.7*	10	-0.39	17976*	1752	2960
COc1ccc(OC)c(C2CC(=O)c3c([nH]c(C(=O)OC(C)C)c3C)C2)c1 (configuration not stated)	0.16	2.8*	/	1.5	9020*	2012	3796*
Nc1nc(SCC(=O)OCc2ccccc2)[nH]c(=O)c1NC(=O)c1ccco1	0.028	3.2*	/	0.46	6284*	1856	2640
O=[N+]([O-])c1ccc(Oc2cccc(F)c2)c2ccncc12	/	/	13	/	/	/	/
CCOC(=O)c1ccccc1NC(=O)c1cn(CC)c2nc(C)ccc2c1=O	-0.33	5*	/	0.96	4076	892	1544
Cc1nc(CSc2nc3[nH]ncc3c(=O)n2-c2ccccc2)cs1	0.36	4.6*	17	0.11	12732*	1692	4244*
CCCc1cc2c(c(NC(C)=O)n1)c(=O)oc1ccccc12	-0.079	7.9*	-125	-0.07	21272*	1716	4588*

High-throughput results (PubChem BioAssay)
